Outcome and AC50 data for 10 molecules are collected here from PubChem BioAssay (EPA / NIEHS).

Records with an inconclusive call do not appear. The source made the active and inactive calls. Rule for the calls, unless noted: active = hit-call score of the fitted dose curve at least 0.9, where 1 is the maximum; inactive = score below 0.9.

Experiment [1] concerns the target Oxysterols receptor LXR-alpha (Homo sapiens) (UniProt Q13133). As to the kind of experiment: ATG_LXRa_TRANS: Attagene TRANS-FACTORIAL HepG2 Assay for human Liver X Receptor alpha (LXRa) (AID 2282980; active = hit-call score of the fitted dose curve at least 0.9, where 1 is the maximum). Conditions: HepG2 Attagene TRANS reporter, LXRa transactivation. Summed up:
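Transient HepG2 transfectants, 24 h dosing, RT-PCR/CE mRNA reporter quantitation; gain-of-signal vs DMSO.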

Experiment [2] concerns the target Hepatocyte nuclear factor 4-alpha (Homo sapiens) (UniProt P41235). As to the kind of experiment: ATG_HNF4a_TRANS: Attagene TRANS-FACTORIAL HepG2 Assay for human Hepatocyte Nuclear Factor 4 alpha (HNF4a) (AID 2282982; active = hit-call score of the fitted dose curve at least 0.9, where 1 is the maximum). Conditions: HepG2 HNF4a transactivation reporter, mRNA readout. An outline of the steps: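 HepG2 cells transiently transfected with multiplexed GAL4-UAS reporter units responsive to chimeric NR-GAL4 proteins; compound exposure 24 h. Reporter mRNA quantified by RT-PCR, 6-FAM labelling, HpaI digestion and capillary electrophoresis; gain of signal versus DMSO baseline.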

Experiment [3] can be described thus: ATG_M_06_TRANS: Attagene TRANS-FACTORIAL HepG2 Assay for M06 Transcription Factor (Internal Marker) (AID 2282983; active = hit-call score of the fitted dose curve at least 0.9, where 1 is the maximum;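 note: reporter transcript level by RT-PCR then capillary electrophoresis fluorescence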). Conditions: HepG2 Attagene TRANS M06 internal marker reporter. Summed up:
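Measured by capillary electrophoresis of fluorescently labelled RT-PCR products, this endpoint reflects reporter mRNA in HepG2 cells harbouring exogenous NR-GAL4 reporter constructs after 24 h exposure, with DMSO as baseline.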

A short description of experiment [4]: ATG_M_32_TRANS: Attagene TRANS-FACTORIAL HepG2 Assay for M32 Transcription Factor (Internal Marker) (AID 2282984; active = hit-call score of the fitted dose curve at least 0.9, where 1 is the maximum;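 note: transcript level of a background control reporter unit measured by RT-PCR and capillary electrophoresis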). Particulars: HepG2 Attagene TRANS M32 internal marker reporter. An outline of the steps: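 HepG2 cells transiently transfected with multiple GAL4-UAS reporter transcription units, dosed for 24 hours; reporter mRNA quantified by RT-PCR, 6-FAM primer extension, HpaI digestion and capillary electrophoresis. Gain-of-signal fitted versus DMSO baseline; internal background-control marker.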

Experiment [5] addresses Nuclear receptor subfamily 4 group A member 2 (Homo sapiens) (UniProt P43354). As to the kind of experiment: ATG_NURR1_TRANS: Attagene TRANS-FACTORIAL HepG2 Assay for human Nuclear Receptor Related Protein 1 (NURR1) (AID 2282985; active = hit-call score of the fitted dose curve at least 0.9, where 1 is the maximum). Conditions: HepG2 Attagene TRANS reporter, mRNA readout. An outline of the steps: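 HepG2 cells transiently transfected with GAL4-UAS reporter units and chimeric NR-Gal4 constructs; chemical exposure 24 h. Reporter mRNA quantified by RT-PCR, fluorescent labelling and capillary electrophoresis; gain of signal fitted relative to DMSO baseline.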

The target of experiment [6] is Transcriptional activator Myb (Homo sapiens) (UniProt P10242). The experiment in a line: ATG_Myb_CIS: Attagene CIS-FACTORIAL HepG2 Assay for human Myeloblastosis (Myb) Proto-Oncogene Transcription Factor (AID 2282986). Conditions: HepG2 Attagene CIS-FACTORIAL Myb reporter transcription; actives raise or lower the signal. An outline of the steps: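 Steps: transfect HepG2 with cis-regulated reporter units; dose with chemical for 24 h; isolate RNA, reverse-transcribe, PCR-amplify and FAM-label reporter sequences; digest with HpaI; resolve by capillary electrophoresis. Activity fitted in both directions relative to DMSO.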

Experiment [7] has as its target Nuclear respiratory factor 1 (Homo sapiens) (UniProt Q16656). The experiment in a line: ATG_NRF1_CIS: Attagene CIS-FACTORIAL HepG2 Assay for human Nuclear Respiratory Factor 1 (NRF1) Orphan Gene (AID 2282987). Particulars: HepG2 NRF1 cis-element reporter, Attagene multiplex; actives raise or lower the signal. An outline of the steps: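 Fluorescence intensity of labelled reporter cDNA fragments, resolved by capillary electrophoresis, served as readout for NRF1 cis-element activity. Transiently transfected HepG2 cells were dosed for 24 hours; activity in either direction was fitted against DMSO negative control.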

The nature of experiment [8]: ATG_NFI_CIS: Attagene CIS-FACTORIAL HepG2 Assay for human Nuclear Factor I (NFI) (AID 2282989). Conditions: HepG2 cis-regulatory reporter, NFI response element transcription; actives raise or lower the signal. An outline of the steps:
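HepG2, transient MRTU, 24 h exposure; RNA→cDNA→PCR→FAM label→HpaI→CE fluorescence. Bidirectional fit, DMSO = baseline.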

Experiment [9] concerns the target Myc proto-oncogene protein (Homo sapiens) (UniProt P01106). As to the kind of experiment: ATG_Myc_CIS: Attagene CIS-FACTORIAL HepG2 Assay for human Myelocytomatosis (Myc) Proto-Oncogene Transcription Factor (AID 2282990). Conditions: HepG2, Attagene cis-reporter transcription factor activity; actives raise or lower the signal. Summed up:
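Multiplexed cis-reporter transcription in HepG2 cells after 24 h chemical treatment. Reporter mRNA measured by RT-PCR and capillary electrophoresis fluorescence; activity fitted bidirectionally against DMSO control.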

Experiment [10] is described as follows: ATG_NRF2_ARE_CIS: Attagene CIS-FACTORIAL HepG2 Assay for human Nuclear Factor Erythroid 2 Related Factor 2 (NFR2) response to Antioxidant Response Elements (ARE) (AID 2282992). Conditions: HepG2 Attagene ARE/NRF2 reporter, transcription factor activity; actives raise or lower the signal. An outline of the steps:
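Multiplexed reporter mRNA profiling in HepG2 after a 24 h chemical exposure. Curves fitted in both directions relative to DMSO negative control.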

Experiment [11] in a line: ATG_Oct_MLP_CIS: Attagene CIS-FACTORIAL HepG2 Assay for human Octamer-Binding Transcription Factor (Oct) (AID 2282993). Conditions: HepG2 Attagene cis-factorial Oct reporter, mRNA; actives raise or lower the signal. Summed up: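 Multiplexed cis-reporter assay in human liver HepG2 cells, 24 h incubation. Reporter RNA amplified and labelled, then resolved by capillary electrophoresis; DMSO serves as negative control and baseline.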

The target in experiment [12] is Cellular tumor antigen p53 (Homo sapiens) (UniProt P04637). As to the kind of experiment: ATG_p53_CIS: Attagene CIS-FACTORIAL HepG2 Assay for human p53 Transcription Factor (AID 2282994). Conditions: HepG2 p53 cis-element reporter, Attagene mRNA; actives raise or lower the signal. Summed up:
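Multiplexed reporter mRNA assay in human HepG2 liver cells; cis-regulated units report endogenous factor activity. Values come from bidirectional curve fitting against DMSO negative control after 24 h treatment.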

The nature of experiment [13]: BSK_3C_TissueFactor: BioMAP Diversity Plus: 3C Assay for Tissue Factor Biomarker Activity (AID 2282997). Conditions: BioMAP 3C HUVEC, tissue factor biomarker readout; actives raise or lower the signal. An outline of the steps:
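Values derive from bidirectional curve fitting against DMSO of Tissue Factor ELISA signals, taken 24 h after dosing primary human umbilical vein endothelial cells.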

The nature of experiment [14]: BSK_3C_uPAR: BioMAP Diversity Plus: 3C Assay for Urokinase-type plasminogen activator receptor (uPAR) Biomarker Activity (AID 2282998). Conditions: BioMAP 3C HUVEC, uPAR biomarker ELISA; actives raise or lower the signal. Summed up: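 Dose primary human umbilical vein endothelial cells, incubate 24 h, measure cell-surface uPAR by ELISA, then fit the signal in both directions against the DMSO negative control.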

The nature of experiment [15]: BSK_3C_VCAM1: BioMAP Diversity Plus: 3C Assay for Vascular cell adhesion molecule 1 (VCAM1) Biomarker Activity (AID 2282999). Particulars: BioMAP 3C HUVEC, VCAM1 ELISA, cytokine-stimulated; actives raise or lower the signal. Summed up:
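Human umbilical vein endothelial cells were dosed with compound for 24 h, after which cell-surface VCAM-1 was quantified by ELISA. Bidirectional curve fitting used DMSO as negative control and activity baseline.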

Experiment [16] is described as follows: ATG_NF_kB_CIS: Attagene CIS-FACTORIAL HepG2 Assay for human Nuclear Factor Kappa B (NF-kB) (AID 2282991). Conditions: HepG2 Attagene cis-factorial NF-kB reporter mRNA; actives raise or lower the signal. Summed up: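 Endogenous transcription factor activity in HepG2 was captured via cis-regulated reporter constructs; after 24 h dosing, reporter mRNA was reverse-transcribed, amplified, fluorescently labelled and sized by capillary electrophoresis, with activity fitted bidirectionally relative to DMSO.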

Experiment [17] concerns the target Oxysterols receptor LXR-beta (Homo sapiens) (UniProt P55055). The experiment in a line: ATG_LXRb_TRANS: Attagene TRANS-FACTORIAL HepG2 Assay for human Liver X Receptor beta (LXRb) (AID 2282981; active = hit-call score of the fitted dose curve at least 0.9, where 1 is the maximum). Conditions: HepG2 Attagene TRANS GAL4-LXRb reporter, mRNA. Summed up: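 HepG2 cells transiently transfected with multiple reporter transcription units carrying chimeric NR-Gal4 proteins acting on GAL4-UAS reporters; compound exposure 24 h. Reporter mRNA quantified by RT-PCR, 6-FAM labelling, HpaI digestion and capillary electrophoresis; gain of signal versus DMSO.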

Sequence of Hepatocyte nuclear factor 4-alpha (Homo sapiens) (P41235 whole entry, looked up, the tested form may be a part): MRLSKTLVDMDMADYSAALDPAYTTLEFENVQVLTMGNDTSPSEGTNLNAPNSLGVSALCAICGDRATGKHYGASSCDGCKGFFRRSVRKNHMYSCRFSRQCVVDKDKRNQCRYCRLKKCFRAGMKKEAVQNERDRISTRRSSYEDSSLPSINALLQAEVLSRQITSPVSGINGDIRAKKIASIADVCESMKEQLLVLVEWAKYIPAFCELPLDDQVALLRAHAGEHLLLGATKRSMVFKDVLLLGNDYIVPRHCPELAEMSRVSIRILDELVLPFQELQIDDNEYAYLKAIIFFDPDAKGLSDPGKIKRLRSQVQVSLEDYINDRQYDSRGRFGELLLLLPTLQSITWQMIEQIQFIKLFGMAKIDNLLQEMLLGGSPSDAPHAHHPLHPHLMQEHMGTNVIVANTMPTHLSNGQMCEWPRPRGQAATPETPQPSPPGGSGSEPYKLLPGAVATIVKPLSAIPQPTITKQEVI
Sequence of Cellular tumor antigen p53 (Homo sapiens) (P04637 whole entry, looked up): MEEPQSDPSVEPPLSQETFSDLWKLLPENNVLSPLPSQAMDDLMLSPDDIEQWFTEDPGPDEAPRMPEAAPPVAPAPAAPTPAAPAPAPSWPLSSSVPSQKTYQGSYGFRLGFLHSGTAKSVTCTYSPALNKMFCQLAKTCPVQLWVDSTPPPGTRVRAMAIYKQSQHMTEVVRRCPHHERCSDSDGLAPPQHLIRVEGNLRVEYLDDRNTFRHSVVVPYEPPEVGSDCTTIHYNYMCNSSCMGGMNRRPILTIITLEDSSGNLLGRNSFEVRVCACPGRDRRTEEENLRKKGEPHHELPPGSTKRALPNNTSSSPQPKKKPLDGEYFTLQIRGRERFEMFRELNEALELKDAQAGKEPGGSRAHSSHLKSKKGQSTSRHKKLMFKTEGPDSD
Sequence of Transcriptional activator Myb (Homo sapiens) (P10242 whole entry, looked up): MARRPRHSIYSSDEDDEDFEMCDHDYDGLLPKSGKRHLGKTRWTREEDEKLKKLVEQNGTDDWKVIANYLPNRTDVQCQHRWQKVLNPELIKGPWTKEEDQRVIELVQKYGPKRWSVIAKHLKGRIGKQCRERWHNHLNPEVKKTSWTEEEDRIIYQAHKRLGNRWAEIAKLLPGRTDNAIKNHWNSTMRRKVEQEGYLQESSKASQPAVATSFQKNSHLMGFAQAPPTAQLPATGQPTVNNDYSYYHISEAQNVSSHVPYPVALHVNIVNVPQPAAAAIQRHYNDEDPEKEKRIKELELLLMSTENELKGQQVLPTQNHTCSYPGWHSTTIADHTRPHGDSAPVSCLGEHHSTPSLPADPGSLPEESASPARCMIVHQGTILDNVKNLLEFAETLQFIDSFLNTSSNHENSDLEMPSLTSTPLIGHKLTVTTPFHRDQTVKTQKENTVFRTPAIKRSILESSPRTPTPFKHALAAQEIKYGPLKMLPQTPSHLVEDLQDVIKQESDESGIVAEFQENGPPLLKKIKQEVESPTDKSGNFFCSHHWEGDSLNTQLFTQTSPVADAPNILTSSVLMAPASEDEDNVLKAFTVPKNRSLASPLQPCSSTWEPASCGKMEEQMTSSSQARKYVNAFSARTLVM
Sequence of Oxysterols receptor LXR-alpha (Homo sapiens) (Q13133 whole entry, looked up): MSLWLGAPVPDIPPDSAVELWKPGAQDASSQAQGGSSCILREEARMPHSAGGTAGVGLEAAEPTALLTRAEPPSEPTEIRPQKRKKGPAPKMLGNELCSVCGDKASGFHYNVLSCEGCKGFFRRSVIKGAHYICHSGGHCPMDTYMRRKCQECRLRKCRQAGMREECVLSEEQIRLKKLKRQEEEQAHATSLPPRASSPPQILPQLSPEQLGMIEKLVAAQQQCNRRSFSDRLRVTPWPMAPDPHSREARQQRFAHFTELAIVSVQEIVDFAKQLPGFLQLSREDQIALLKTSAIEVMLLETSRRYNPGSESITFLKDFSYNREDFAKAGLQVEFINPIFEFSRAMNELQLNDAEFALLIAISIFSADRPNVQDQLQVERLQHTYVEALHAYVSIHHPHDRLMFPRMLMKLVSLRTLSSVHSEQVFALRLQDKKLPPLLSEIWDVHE
Sequence of Nuclear respiratory factor 1 (Homo sapiens) (Q16656 whole entry, looked up, the tested form may be a part): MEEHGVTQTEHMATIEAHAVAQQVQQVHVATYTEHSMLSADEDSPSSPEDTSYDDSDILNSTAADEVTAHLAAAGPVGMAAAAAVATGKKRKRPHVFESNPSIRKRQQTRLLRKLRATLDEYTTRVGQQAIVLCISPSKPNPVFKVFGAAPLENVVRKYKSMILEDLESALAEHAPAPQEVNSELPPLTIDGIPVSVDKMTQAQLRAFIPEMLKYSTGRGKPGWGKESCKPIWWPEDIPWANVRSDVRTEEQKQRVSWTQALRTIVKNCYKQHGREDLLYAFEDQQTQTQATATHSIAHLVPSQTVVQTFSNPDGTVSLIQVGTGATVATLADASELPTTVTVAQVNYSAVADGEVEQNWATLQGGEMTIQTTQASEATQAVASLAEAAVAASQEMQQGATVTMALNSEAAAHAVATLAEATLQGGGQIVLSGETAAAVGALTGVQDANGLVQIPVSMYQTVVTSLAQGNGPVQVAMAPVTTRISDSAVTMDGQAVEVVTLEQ
Sequence of Oxysterols receptor LXR-beta (Homo sapiens) (P55055 whole entry, looked up, the tested form may be a part): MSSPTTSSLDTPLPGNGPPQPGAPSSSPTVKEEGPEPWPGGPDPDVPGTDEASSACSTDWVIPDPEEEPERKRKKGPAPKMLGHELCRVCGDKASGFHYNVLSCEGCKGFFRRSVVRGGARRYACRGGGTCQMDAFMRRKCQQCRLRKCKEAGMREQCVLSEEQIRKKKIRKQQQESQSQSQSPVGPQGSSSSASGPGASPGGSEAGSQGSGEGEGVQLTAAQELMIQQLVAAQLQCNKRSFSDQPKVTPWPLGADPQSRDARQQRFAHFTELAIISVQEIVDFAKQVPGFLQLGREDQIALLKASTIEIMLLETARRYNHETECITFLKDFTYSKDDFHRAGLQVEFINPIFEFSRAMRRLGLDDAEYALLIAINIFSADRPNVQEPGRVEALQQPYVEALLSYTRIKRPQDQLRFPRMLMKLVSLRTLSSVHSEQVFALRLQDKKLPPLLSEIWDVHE
Sequence of Nuclear receptor subfamily 4 group A member 2 (Homo sapiens) (P43354 whole entry, looked up, the tested form may be a part): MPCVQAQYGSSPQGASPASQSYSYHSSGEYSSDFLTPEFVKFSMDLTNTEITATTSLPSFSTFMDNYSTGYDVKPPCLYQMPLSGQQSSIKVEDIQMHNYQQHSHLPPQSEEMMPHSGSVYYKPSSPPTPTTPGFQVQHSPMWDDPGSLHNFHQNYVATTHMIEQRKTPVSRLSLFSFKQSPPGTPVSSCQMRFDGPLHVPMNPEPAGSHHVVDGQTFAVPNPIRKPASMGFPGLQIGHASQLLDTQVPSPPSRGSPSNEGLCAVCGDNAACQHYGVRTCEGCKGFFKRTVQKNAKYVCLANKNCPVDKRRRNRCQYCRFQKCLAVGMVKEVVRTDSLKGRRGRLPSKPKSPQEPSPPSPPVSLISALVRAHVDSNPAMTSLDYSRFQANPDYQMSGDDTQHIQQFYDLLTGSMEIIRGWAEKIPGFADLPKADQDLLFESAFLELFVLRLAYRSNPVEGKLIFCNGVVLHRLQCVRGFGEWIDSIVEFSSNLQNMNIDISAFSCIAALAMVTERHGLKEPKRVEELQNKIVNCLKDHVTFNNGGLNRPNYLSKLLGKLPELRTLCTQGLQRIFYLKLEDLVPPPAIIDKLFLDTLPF
Sequence of Myc proto-oncogene protein (Homo sapiens) (P01106 whole entry, looked up): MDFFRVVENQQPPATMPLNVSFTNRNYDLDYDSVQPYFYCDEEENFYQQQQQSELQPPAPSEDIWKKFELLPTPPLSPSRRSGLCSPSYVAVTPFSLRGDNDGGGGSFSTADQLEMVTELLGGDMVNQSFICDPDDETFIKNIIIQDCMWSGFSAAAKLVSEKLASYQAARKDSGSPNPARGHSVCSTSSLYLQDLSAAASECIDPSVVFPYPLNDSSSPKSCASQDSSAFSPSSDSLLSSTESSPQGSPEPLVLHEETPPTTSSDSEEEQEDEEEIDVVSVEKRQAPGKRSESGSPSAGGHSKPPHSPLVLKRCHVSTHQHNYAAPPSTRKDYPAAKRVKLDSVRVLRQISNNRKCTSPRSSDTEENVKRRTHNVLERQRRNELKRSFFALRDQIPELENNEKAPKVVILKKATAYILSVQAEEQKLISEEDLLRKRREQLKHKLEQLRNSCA

For the molecule `COC(=O)c1ccc(C(=O)OC)cc1`, the result in experiment [1], in [2], in experiment [3], in experiment [4], in [5] and in experiment [6] was inactive. Moreover, the call in experiment [7], in experiment [8], in [9], in experiment [10], in experiment [11] and in [12] was inactive. Further, the result in [13], in experiment [14] and in experiment [15] was inactive.
For `CC(C)C(=O)c1ccccc1`, the molecule was called inactive in [1], in [2], in [3], in [4], in experiment [6] and in experiment [7]. For the same molecule, the call in experiment [8], in experiment [9], in experiment [16], in [10] and in [11] was inactive.
Turning to `CCCCCCCCCCCCCC(=O)OCC`, the molecule was classed as inactive in experiment [1], in experiment [17], in [3], in experiment [4], in experiment [5] and in experiment [6]. Moreover, the outcome in experiment [7], in experiment [8], in experiment [9], in experiment [10], in [11] and in experiment [12] was inactive.
Consider `CC(C)=CC(=O)O`, for which the outcome in experiment [1], in experiment [2], in experiment [3], in [4], in experiment [5] and in experiment [6] was inactive. Also, the call in [7], in experiment [8], in experiment [9], in experiment [10], in experiment [11] and in experiment [12] was inactive.
As for `CCc1cccc(O)c1`, the outcome in experiment [1], in experiment [2], in experiment [3], in experiment [4], in experiment [6] and in experiment [7] was inactive. Besides, the molecule was called inactive in experiment [8], in experiment [9], in experiment [10], in experiment [11] and in experiment [12].
In the case of `CCCCCC#CC(=O)OC`, the call in [1], in experiment [3], in experiment [4], in experiment [6], in [7] and in [8] was inactive. Besides, the molecule was classed as inactive in [9], in [11] and in [12]. For the same molecule, in [10], the AC50 was 23.9 µM (active).
Consider `[O-]/[N+](=N\O)c1ccccc1`, for which the molecule was called inactive in experiment [1], in experiment [2], in [3], in experiment [4], in experiment [6] and in experiment [7]. In addition, the call in [8], in [9], in experiment [11] and in experiment [12] was inactive. In addition, the AC50 in [10] was 17.3 µM (active).
Consider `C=CC(=O)OCCCCCC`, for which the result in experiment [1], in experiment [17], in experiment [4], in experiment [5], in [6] and in experiment [7] was inactive. The molecule was classed as inactive in experiment [9], in experiment [10], in [11] and in experiment [12].
`CC(C)N1C(=O)c2ccccc2C1=O`: the outcome in experiment [1], in [3], in [4], in [6], in experiment [7] and in experiment [8] was inactive. Also, the result in [9], in [16], in experiment [10], in experiment [11] and in [12] was inactive.
As to `CC1=C(C=O)C(C)(C)CCC1`, the result in experiment [1], in experiment [17], in [3], in experiment [6], in [7] and in experiment [8] was inactive. The call in [9], in [16], in experiment [10] and in experiment [11] was inactive.
